PubChem BioAssay AID1159580 (chemical genetic matrix, 2015)
Screen size: about 5,500 compounds; about 2,000 (36%) were called active. Inconclusive results (about 18%) are left out. Rule as the data show it: active = normalized growth mostly below about 0.91 (no sharp cut-off); inconclusive = no clear call, values can overlap the other calls; inactive = mostly above about 0.92. Some of the results follow.

Assay: chemical genetic growth profiling, strain panel (AID 1159580);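 also: tested at 20 µM; growth read once vehicle control cultures reached saturation at 30 °C; 1 = growth at the plate median or of vehicle wells; lower values mean less growth of the strain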
Settings: growth OD

Measured: normalized growth

S=c1[nH]c2ccccc2s1
active: S. cerevisiae deletion strains, locus YLR262C, strain YPT6 (second series), stronger effect = lower value 0.82 | S. cerevisiae deletion strains, locus YNL183C, strain NPR1, stronger effect = lower value 0.751 | S. cerevisiae deletion strains, locus YOL006C, strain TOP1, stronger effect = lower value 0.417 | S. cerevisiae deletion strains, locus YOR106W, strain vam3, stronger effect = lower value 0.865 | S. cerevisiae deletion strains, locus YOR231W, strain MKK1, stronger effect = lower value 0.798 | S. cerevisiae deletion strains, locus YPL051W, strain arl3, stronger effect = lower value 0.904
inactive: S. cerevisiae deletion strains, locus YKL009W, strain mrt4, stronger effect = lower value 0.996 | S. cerevisiae deletion strains, locus YKL068W, stronger effect = lower value 1.02 | S. cerevisiae deletion strains, locus YKL085W, strain MDH1 (second series), stronger effect = lower value 1.01 | S. cerevisiae deletion strains, locus YKL085W, strain MDH1, stronger effect = lower value 1.01 | S. cerevisiae deletion strains, locus YKL160W, strain elf1, stronger effect = lower value 1.01 | S. cerevisiae deletion strains, locus YKL190W, strain CNB1, stronger effect = lower value 0.99 | S. cerevisiae deletion strains, locus YKR001C, strain vps1, stronger effect = lower value 0.954 | S. cerevisiae deletion strains, locus YKR026C, strain gcn3, stronger effect = lower value 0.992 | S. cerevisiae deletion strains, locus YKR091W, strain srl3, stronger effect = lower value 0.999 | S. cerevisiae deletion strains, locus YLL001W, strain dnm1, stronger effect = lower value 0.992 | S. cerevisiae deletion strains, locus YLL026W, stronger effect = lower value 0.989 | S. cerevisiae deletion strains, locus YLL041C, strain sdh2, stronger effect = lower value 0.98 | S. cerevisiae deletion strains, locus YLR027C, strain aat2, stronger effect = lower value 0.972 | S. cerevisiae deletion strains, locus YLR039C, strain RIC1, stronger effect = lower value 0.858 | S. cerevisiae deletion strains, locus YLR058C, strain SHM2, stronger effect = lower value 0.962 | S. cerevisiae deletion strains, locus YLR102C, strain apc9, stronger effect = lower value 1.01 | S. cerevisiae deletion strains, locus YLR113W, strain HOG1, stronger effect = lower value 0.919 | S. cerevisiae deletion strains, locus YLR221C, strain rsa3, stronger effect = lower value 0.936 | S. cerevisiae deletion strains, locus YLR258W, strain gsy2, stronger effect = lower value 0.988 | S. cerevisiae deletion strains, locus YLR262C, strain YPT6, stronger effect = lower value 0.921 | S. cerevisiae deletion strains, locus YLR268W, strain sec22, stronger effect = lower value 0.932 | S. cerevisiae deletion strains, locus YLR320W, strain mms22, stronger effect = lower value 0.967 | S. cerevisiae deletion strains, locus YLR330W, strain CHS5, stronger effect = lower value 0.997 | S. cerevisiae deletion strains, locus YLR342W, strain FKS1 (second series), stronger effect = lower value 0.808 | S. cerevisiae deletion strains, locus YLR342W, strain FKS1, stronger effect = lower value 0.972 | S. cerevisiae deletion strains, locus YLR357W, strain rsc2, stronger effect = lower value 0.879 | S. cerevisiae deletion strains, locus YLR370C, strain arc18, stronger effect = lower value 0.971 | S. cerevisiae deletion strains, locus YLR371W, strain rom2, stronger effect = lower value 1.01 | S. cerevisiae deletion strains, locus YLR384C, strain iki3, stronger effect = lower value 0.982 | S. cerevisiae deletion strains, locus YLR418C, strain cdc73, stronger effect = lower value 0.907 | S. cerevisiae deletion strains, locus YML016C, strain PPZ1, stronger effect = lower value 0.973 | S. cerevisiae deletion strains, locus YML032C, strain rad52, stronger effect = lower value 1 | S. cerevisiae deletion strains, locus YML120C, strain ndi1, stronger effect = lower value 1.07 | S. cerevisiae deletion strains, locus YML124C, strain tub3, stronger effect = lower value 1.01 | S. cerevisiae deletion strains, locus YMR058W, strain fet3, stronger effect = lower value 0.947 | S. cerevisiae deletion strains, locus YMR078C, strain ctf18, stronger effect = lower value 1 | S. cerevisiae deletion strains, locus YMR125W, strain sto1, stronger effect = lower value 1.11 | S. cerevisiae deletion strains, locus YMR129W, stronger effect = lower value 0.993 | S. cerevisiae deletion strains, locus YMR205C, strain PFK2, stronger effect = lower value 1.03 | S. cerevisiae deletion strains, locus YMR223W, strain ubp8, stronger effect = lower value 0.95 | S. cerevisiae deletion strains, locus YMR231W, strain pep5, stronger effect = lower value 0.973 | S. cerevisiae deletion strains, locus YMR263W, strain SAP30, stronger effect = lower value 0.994 | S. cerevisiae deletion strains, locus YMR307W, strain GAS1, stronger effect = lower value 0.862 | S. cerevisiae deletion strains, locus YNL067W, strain RPL9B, stronger effect = lower value 0.992 | S. cerevisiae deletion strains, locus YNL071W, strain lat1, stronger effect = lower value 0.929 | S. cerevisiae deletion strains, locus YNL128W, strain TEP1, stronger effect = lower value 1.02 | S. cerevisiae deletion strains, locus YNL153C, strain GIM3, stronger effect = lower value 0.973 | S. cerevisiae deletion strains, locus YNL209W, strain ssb2, stronger effect = lower value 0.984 | S. cerevisiae deletion strains, locus YNL233W, strain BNI4, stronger effect = lower value 0.985 | S. cerevisiae deletion strains, locus YNL248C, strain rpa49, stronger effect = lower value 0.974 | S. cerevisiae deletion strains, locus YNL250W, strain rad50, stronger effect = lower value 1.01 | S. cerevisiae deletion strains, locus YNL271C, strain bni1, stronger effect = lower value 0.99 | S. cerevisiae deletion strains, locus YNL298W, strain CLA4, stronger effect = lower value 1.01 | S. cerevisiae deletion strains, locus YNL307C, strain MCK1, stronger effect = lower value 0.97 | S. cerevisiae deletion strains, locus YNL322C, strain KRE1 (second series), stronger effect = lower value 1.02 | S. cerevisiae deletion strains, locus YNL322C, strain KRE1, stronger effect = lower value 1 | S. cerevisiae deletion strains, locus YNR049C, strain mso1, stronger effect = lower value 0.983 | S. cerevisiae deletion strains, locus YNR052C, strain pop2, stronger effect = lower value 0.984 | S. cerevisiae deletion strains, locus YOL012C, strain htz1 0.93 | S. cerevisiae deletion strains, locus YOL147C, strain pex11, stronger effect = lower value 0.99 | S. cerevisiae deletion strains, locus YOR001W, strain rrp6, stronger effect = lower value 0.943 | S. cerevisiae deletion strains, locus YOR061W, strain CKA2, stronger effect = lower value 0.985 | S. cerevisiae deletion strains, locus YOR069W, strain VPS5, stronger effect = lower value 0.99 | S. cerevisiae deletion strains, locus YOR070C, strain gyp1, stronger effect = lower value 0.97 | S. cerevisiae deletion strains, locus YOR080W, strain dia2, stronger effect = lower value 0.992 | S. cerevisiae deletion strains, locus YOR083W, strain WHI5, stronger effect = lower value 0.997 | S. cerevisiae deletion strains, locus YOR136W, strain idh2, stronger effect = lower value 0.999 | S. cerevisiae deletion strains, locus YOR144C, strain elg1, stronger effect = lower value 1.01 | S. cerevisiae deletion strains, locus YOR184W, strain ser1, stronger effect = lower value 0.88 | S. cerevisiae deletion strains, locus YOR265W, strain rbl2, stronger effect = lower value 0.976 | S. cerevisiae deletion strains, locus YOR270C, strain vph1, stronger effect = lower value 0.834 | S. cerevisiae deletion strains, locus YOR290C, strain snf2, stronger effect = lower value 0.991 | S. cerevisiae deletion strains, locus YOR316C, strain cot1, stronger effect = lower value 1.02 | S. cerevisiae deletion strains, locus YPL055C, strain LGE1, stronger effect = lower value 0.987 | S. cerevisiae deletion strains, locus YPL078C, strain atp4, stronger effect = lower value 1 | S. cerevisiae deletion strains, locus YPL106C, strain sse1, stronger effect = lower value 0.986 | S. cerevisiae deletion strains, locus YPL240C, strain hsp82, stronger effect = lower value 0.986 | S. cerevisiae deletion strains, locus YPL241C, strain CIN2, stronger effect = lower value 0.998 | S. cerevisiae deletion strains, locus YPL256C, strain CLN2, stronger effect = lower value 0.904 | S. cerevisiae deletion strains, locus YPR119W, strain clb2, stronger effect = lower value 1.02 | S. cerevisiae deletion strains, locus YPR141C, strain kar3, stronger effect = lower value 1.01 | S. cerevisiae deletion strains, locus YPR163C, strain tif3, stronger effect = lower value 1 | S. cerevisiae deletion strains, locus YPR167C, strain met16, stronger effect = lower value 1.02 | S. cerevisiae deletion strains, strain wtn01, stronger effect = lower value 0.977 | S. cerevisiae strains, strain wild type, stronger effect = lower value 0.996
